Records with an inconclusive call do not appear. Where a call stands in place of a potency, no number is given. The source made the active and inactive calls. Calls follow the shape of the dose curve; as a rule, active = well fitted curve in the direction sought with a large enough effect; inconclusive = small, poorly fitted or top-dose-only effect, or another doubt; inactive = no such curve, though single readings can be large; an effect the other way counts as inactive or inconclusive.

The values that follow come from PubChem BioAssay (NCATS).

In experiment [1] the target is Aldehyde dehydrogenase, mitochondrial (Homo sapiens) (UniProt P05091). Description: qHTS for Inhibitors of the Aldehyde Dehydrogenase Family (ALDH2) Primary screen (AID 2061308). Also: nearly all actives have a fitted effect of over 55% in size.
Experiment [2] deals with Retinaldehyde dehydrogenase 3 (Homo sapiens) (UniProt P47895). Description: qHTS for Inhibitors of the Aldehyde Dehydrogenase Family (ALDH1A3) Primary screen (AID 2061315).

Turning to `c1ccc2sc(-c3csc4c3CCNC4)nc2c1`, the Potency entry in experiment [1] and in experiment [2] was “inactive” each time.

As to `FC(F)(F)c1ccccc1-c1nc(NCc2ccc(-c3ccc4c(c3)OCO4)cc2)c2ccccc2n1`, the Potency entry in experiment [1] and in experiment [2] was “inactive” each time.

Regarding `Cc1cc(C)nc(NC(=S)N2CCN(c3ccc(C(=O)O)cc3)CC2)c1`, the Potency result in experiment [1] and in experiment [2] was “inactive” in each case.

As for `O=[S+]([O-])(c1c(F)cccc1F)N1CCN([S+](=O)([O-])c2c(F)c(F)c(F)c(F)c2F)CC1`, the Potency result in experiment [1] and in experiment [2] was “inactive” in each case.

For the molecule `Cc1ccc(C(=O)NC(c2ccco2)c2cc(Cl)c3cccnc3c2O)cc1` (stereo not drawn), the Potency entry in experiment [1] and in experiment [2] was “inactive” throughout.

As to `Cn1c(NC2=NC3(CCCC3)C3=C(CCCC3=O)N2)nc2ccccc21`, the Potency result in experiment [1] and in experiment [2] was “inactive” throughout.

With `Cc1cc(N[S+](=O)([O-])c2ccc(NC(=O)Cc3ccc4c(c3)CCCC4)cc2)no1`, the Potency result in experiment [1] and in experiment [2] was “inactive” each time.

On to `NC(=O)C1CCN(c2nnc(-c3ccc(Br)cc3)s2)CC1`, for which the Potency entry in experiment [1] and in experiment [2] was “inactive” in each case.

`Cc1cnc(-c2ccccc2C(C)C)nc1NCc1ccc(-c2ccnc(C(F)(F)F)c2)cc1`: the Potency entry in experiment [1] and in experiment [2] was “inactive” throughout.

Turning to `O=C(NNC(=O)c1cc2ccccc2[nH]1)OCc1ccccc1`, the Potency result in experiment [1] and in experiment [2] was “inactive” each time.

For `COc1ccccc1C1=Nn2c(nnc2-c2ccccc2C)SC1`, the Potency entry in experiment [1] and in experiment [2] was “inactive” each time.

On to `Cc1ccc(OCCn2c(CCNC(=O)C3CCNCC3)nc3ccccc32)cc1`, for which the Potency result in experiment [1] and in experiment [2] was “inactive” throughout.

For `Cc1ccc(NS(=O)(=O)c2ccc3c(c2)CCC(=O)N3)cc1C`, the Potency entry in experiment [1] and in experiment [2] was “inactive” throughout.

`Oc1ccc(CNCc2ccccc2F)c2cccnc12`: the Potency result in experiment [1] and in experiment [2] was “inactive” in each case.

For the molecule `CCS(=O)(=O)N1CCC(C(=O)Nc2ccc(S(=O)(=O)Nc3nccs3)cc2)CC1`, the Potency entry in experiment [1] and in experiment [2] was “inactive” throughout.

For `C/C(=C\c1ccc2c(c1)OCCO2)C1Nc2cccc3cccc(c23)N1`, the Potency result in experiment [1] and in experiment [2] was “inactive” each time.

As to `Cc1cc(N[S+](=O)([O-])c2cc3c(cc2F)NC(=O)CC3)ccc1Br`, the Potency result in experiment [1] and in experiment [2] was “inactive” throughout.

For the molecule `COc1ccc(C2N=C(Nc3nc4ccccc4o3)NC3=C2C(=O)CCC3)cc1` (stereo not drawn), the Potency result in experiment [1] and in experiment [2] was “inactive” each time.

For `Cc1ccc(OCCn2c(CCNC(=O)C3CCN(C(=O)OC(C)(C)C)CC3)nc3ccccc32)cc1`, the Potency result in experiment [1] and in experiment [2] was “inactive” each time.

`Cc1ccc(S(=O)(=O)Nc2cnccc2C(=O)Nc2nc3ccccc3s2)cc1`: the Potency entry in experiment [1] and in experiment [2] was “inactive” each time.

For the molecule `Cc1ccc(-c2nc3ccccc3[nH]2)cc1NC(=O)c1ccc(-c2cccc(Cl)c2)o1`, the Potency result in experiment [1] and in experiment [2] was “inactive” in each case.

Take `C=C(C)C(=O)OC1CC2(C)OC(=CC2=O)C(=C)CC2OC(=O)C(COC)C12` (stereo not drawn): the Potency entry in experiment [1] and in experiment [2] was “inactive” in each case.

In the case of `CCOC(=O)C1CCN(C(=O)C(C)(C)NC(=O)Nc2ccc(F)c(F)c2)CC1`, the Potency entry in experiment [1] and in experiment [2] was “inactive” throughout.

Regarding `Cc1ccc(C(=O)Nc2ccc(N3CCCCC3)cc2)cc1`, the Potency result in experiment [1] and in experiment [2] was “inactive” in each case.

As for `C#CCOc1cc(C2=Nn3c(nnc3-c3ccc(OCC(C)=O)cc3)SC2)ccc1OC`, the Potency result in experiment [1] and in experiment [2] was “inactive” throughout.

In the case of `CC(Nc1nc(-c2ccccc2C(F)(F)F)nc2ccccc12)c1ccc(-c2ccncc2)cc1` (stereo not drawn), the Potency result in experiment [1] and in experiment [2] was “inactive” each time.

Consider `N#Cc1cccc(S(=O)(=O)Nc2cnccc2C(=O)Nc2nc(-c3ccccc3)cs2)c1`, for which the Potency entry in experiment [1] and in experiment [2] was “inactive” throughout.

For the molecule `CCCCNc1nc(C)nc2c1nc(-c1ccccc1)n2CCCN(C)C`, the Potency result in experiment [1] and in experiment [2] was “inactive” throughout.

Take `O=C1c2ccccc2C(=O)N1c1ccc(Cl)cc1`: the Potency entry in experiment [1] and in experiment [2] was “inactive” throughout.

In the case of `COc1ccc(Nc2nc(C#N)nc(NC3CCCC3)n2)cc1`, the Potency entry in experiment [1] and in experiment [2] was “inactive” throughout.

In the case of `Cc1ccccc1C(=O)N1CCc2cc(-c3nc(NC(=O)Cc4ccccc4)sc3C)ccc21`, the Potency result in experiment [1] and in experiment [2] was “inactive” each time.

As to `O=C(Nc1ncc(Cc2ccc(C(F)(F)F)cc2)s1)c1cnc(-c2ccccc2)[nH]1`, the Potency entry in experiment [1] and in experiment [2] was “inactive” throughout.

Take `CC(O)(C(=O)C1CC1(CO)COC1OC(CO)C(O)C(O)C1O)C1C(O)CC2C3CC=C4CC(O)CC(O)C4(C)C3C(O)CC21C` (stereo not drawn): the Potency entry in experiment [1] and in experiment [2] was “inactive” in each case.

`CCC(=O)NC(c1cc(Cl)c2cccnc2c1O)C(C)C` (stereo not drawn): the Potency result in experiment [1] and in experiment [2] was “inactive” throughout.

With `COC(=O)c1c(-c2ccccc2)no[n+]1[O-]`, the Potency result in experiment [1] and in experiment [2] was “inactive” each time.

`Cn1ccc2cc(-c3ccc4ncnc(NCc5cccc(F)c5)c4c3)ccc21`: the Potency result in experiment [1] and in experiment [2] was “inactive” each time.

Take `Cc1ccc(-c2ccc(=O)n(CC(=O)N(C)C3CCCCCC3)n2)cc1`: the Potency result in experiment [1] and in experiment [2] was “inactive” throughout.

`CC1(C)CC(=O)C2=C(C1)NC(Nc1nc3ccccc3o1)=NC21CCCC1`: the Potency result in experiment [1] and in experiment [2] was “inactive” throughout.

As for `CC(C)c1ccccc1-c1nc2c(c(NCc3ccc(-c4cccnc4)cc3)n1)CNC2`, the Potency result in experiment [1] and in experiment [2] was “inactive” each time.

For `COc1ccc(-c2nc3ccccc3c(=O)n2Cc2ccco2)cc1COc1c(C)cccc1C`, the Potency entry in experiment [1] and in experiment [2] was “inactive” in each case.

Regarding `CCOC(=O)/C=C/c1cc(F)c(S(=O)(=O)N2CCN(S(=O)(=O)c3ccc4c(c3)OCCO4)CC2)cc1F`, the Potency result in experiment [1] and in experiment [2] was “inactive” throughout.

As for `COc1ccccc1N1C(=O)c2ccccc2C1=O`, the Potency result in experiment [1] and in experiment [2] was “inactive” each time.

As for `C=C1C(=O)OC2CC(C)=C(C(C)CCCOC(C)=O)C(OC(=O)CC(C)CC)C12` (stereo not drawn), the Potency result in experiment [1] and in experiment [2] was “inactive” each time.

Turning to `O=C([C@H](Cc1ccc(O[S+](=O)([O-])c2cccc3cnccc23)cc1)N[S+](=O)([O-])c1cccc2cnccc12)N1CCN(Cc2ccccc2)CC1`, the Potency result in experiment [1] and in experiment [2] was “inactive” in each case.
